# Unmarked numbers belong to inactive results. Inconclusive results are not listed. A call without a number means that no potency is given here. Calls of active or inactive are those of the source. Unless noted, the call rests on the fitted dose curve.
# Assays:
# [1] = qHTS assay to identify small molecule antagonists of the sonic hedgehog signaling (Shh) pathway (AID 1259369); further: nearly all actives have a fitted effect of over 45% in size
# Outline: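 Read-out is luminescence from a firefly luciferase gene controlled by the Gli1 response element, in 3T3Gli1-Luc cells pre-incubated 4hr then exposed to compounds and conditioned medium for 24hr.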
# [2] = biological target: Estrogen receptor beta (Homo sapiens) (UniProt Q92731); experiment: qHTS assay to identify small molecule agonists of the estrogen receptor beta (ER-beta) signaling pathway (AID 1259377; active means well fitted activation curve with a large enough effect in the signal ratio in the repeat runs, not every such curve was filed as active; the % refers to the signal ratio)
# Outline: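 Agonist mode cell assay in GripTite HEK293T cells expressing an ER-beta fusion that drives beta-lactamase from an Upstream Activator Sequence; 16 hr compound exposure at 37C, then 2 h LiveBLAzer B/G FRET substrate at room temperature, fluorescence read-out.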
# [3] = biological target: Estrogen receptor beta (Homo sapiens) (UniProt Q92731); experiment: qHTS assay to identify small molecule antagonists of the estrogen receptor beta (ER-beta) signaling pathway (AID 1259378; active means well fitted inhibition curve with a large enough effect in the signal ratio in the repeat runs, not every such curve was filed as active; the % refers to the signal ratio; further: potency means the concentration at half of the fitted maximal effect)
# Outline: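 Antagonist mode: compounds added to beta-lactamase reporter HEK293T ER-beta-UAS cells stimulated with E2 (1nM final), 16 hr at 37C. LiveBLAzer B/G FRET substrate, 2 hours room temperature, fluorescence read-out.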
# [4] = qHTS assay to identify small molecule agonists of the androgen receptor (AR) signaling pathway in the presence of an antagonist - cell viability counter screen (AID 1259379; active means well fitted curve in the direction sought with a large enough effect in the repeat runs; an effect the other way counts as inactive or inconclusive;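 further: MDA-kb2 human breast cancer cells carrying an MMTV luciferase reporter; series mostly up to about 92 µM; nearly all actives have a fitted effect of over 25% in size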)
# Outline: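 Each compound was tested at 15 concentrations on MDA-kb2 cells in the presence of 3.0uM nilutamide. Viability was measured by CellTiter-Fluor fluorescence after a 16 hr incubation at 37C in a CO2-free atmosphere.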
# [5] = qHTS assay to identify small molecule antagonists of the estrogen receptor beta (ER-beta) signaling pathway - cell viability counter screen (AID 1259382; active means well fitted curve in the direction sought with a large enough effect in the repeat runs; an effect the other way counts as inactive or inconclusive;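 further: HEK293T cells carrying ER-beta-UAS-bla reporter stimulated with estradiol; series mostly up to about 92 µM; nearly all actives have a fitted effect of over 55% in size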)
# Outline: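 CellTiter-Glo ATP luminescence measured after the LiveBLAzer read in the same wells; ER-beta-UAS-bla HEK293T cells, 16 hr compound treatment with 1nM 17-beta-estradiol agonist at 37C, 5% CO2.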
# [6] = qHTS assay to identify small molecule agonists or antagonists of the thyroid stimulating hormone receptor (TSHR) signaling pathway - wild type cell line counter screen (AID 1259384)
# Outline: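 Counter screen in untransfected Hek293: compounds (15-point titration, triplicate) plus phosphodiesterase inhibitor Ro20-1724 added after 18 h plating; 30 min RT. Intracellular cAMP via competitive d2/cryptate immunoassay, 1 h incubation.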
# [7] = biological target: Thyrotropin receptor (Homo sapiens) (UniProt P16473); experiment: qHTS assay to identify small molecule antagonists of the thyroid stimulating hormone receptor (TSHR) signaling pathway (AID 1259385); further: nearly all actives have a fitted effect of over 20% in size
# Outline: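 Antagonist mode: compound-treated TSHR-expressing HEK293 cells were stimulated with 1.5 ng/mL TSH (final) in presence of Ro20-1724 for 30 min at RT. HTRF cAMP detection after 1 h; each compound tested at 15 concentrations, triplicate.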
# [8] = biological target: Progesterone receptor (Homo sapiens) (UniProt P06401); experiment: qHTS assay to identify small molecule agonists of the progesterone receptor (PR) signaling pathway (AID 1346784); further: nearly all actives have a fitted effect of over 30% in size
# Outline: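 Cells (PR-UAS-bla HEK 293T, GripTite) were plated in assay medium containing 2% charcoal-stripped FBS and incubated 6 hr. Test compounds in DMSO were added for 16 hr at 37C. FRET substrate was then loaded for 2 hr at room temperature before fluorescence reading.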
# [9] = biological target: Progesterone receptor (Homo sapiens) (UniProt P06401); experiment: qHTS assay to identify small molecule antagonists of the progesterone receptor (PR) signaling pathway (AID 1346795; active means well fitted inhibition curve with a large enough effect in the signal ratio in the repeat runs, not every such curve was filed as active; the % refers to the signal ratio)
# Outline: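 Antagonist mode: compounds tested against 1 nM (final) promegestone stimulation in HEK293T cells expressing PR-UAS-bla reporter, 16 hr at 37C, 5% CO2; beta-lactamase activity detected via B/G FRET substrate after 2 hr at room temperature.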
# [10] = qHTS assay to identify small molecule antagonists of the progesterone receptor (PR) signaling pathway - cell viability counter screen (AID 1346798; active means well fitted curve in the direction sought with a large enough effect in the repeat runs; an effect the other way counts as inactive or inconclusive; further: series mostly up to about 92 µM; nearly all actives have a fitted effect of over 50% in size)
# Outline: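 Counter screen for cytotoxicity: viability of PR-UAS-bla HEK293T cells was measured with CellTiter-Glo luminescence following 16 hr compound exposure in the presence of R5020.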
# [11] = qHTS assay to identify small molecule antagonists of the TGF-beta/Smad signaling pathway - cell viability counter screen (AID 1346824; active means well fitted curve in the direction sought with a large enough effect in the repeat runs; an effect the other way counts as inactive or inconclusive; further: nearly all actives have a fitted effect of over 50% in size)
# Outline: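 Cytotoxicity counter-screen run in the same wells as the beta-lactamase Smad reporter read: CellTiter-Glo luminescence after 30 min at room temperature. HEK 293T SBE-bla cells had 5 hr compound exposure at 37 C with TGF-beta1 (0.25 ng/mL stock).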
# [12] = qHTS assay to identify small molecule agonists of the TGF-beta/Smad signaling pathway - cell viability counter screen (AID 1346829; active means well fitted curve in the direction sought with a large enough effect in the repeat runs; an effect the other way counts as inactive or inconclusive; further: top concentration of the series differs between compounds; nearly all actives have a fitted effect of over 45% in size)
# Outline: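 Cytotoxicity counter screen: CellTiter-Glo luminescence (30 min, room temperature) measured in the SBE-bla HEK 293T reporter wells after 5 hr compound treatment at 37 C and the 2 hr substrate step.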
# [13] = qHTS assay to identify small molecule agonists of the TGF-beta/Smad signaling pathway (AID 1346859; active means well fitted activation curve with a large enough effect in the signal ratio in the repeat runs, not every such curve was filed as active; the % refers to the signal ratio; further: series mostly up to about 77 µM)
# Outline: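 Reporter line: HEK 293T with stably integrated SBE-controlled beta-lactamase. Compound exposure lasts 5 hr at 37 C and 5% CO2; substrate loading follows for 2 hr at room temperature, with emission read at 460 and 530 nm.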
# [14] = biological target: Thyrotropin-releasing hormone receptor (Homo sapiens) (UniProt P34981); experiment: qHTS assay to identify small molecule antagonists of the thyrotropin-releasing hormone receptor (TRHR) signaling pathway (AID 1346877; active means well fitted inhibition curve with a large enough effect in the repeat runs, not every such curve was filed as active; further: series mostly up to about 51 µM)
# Outline: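 Calcium signal in dye-loaded TRHR/HEK293 cells; compounds added 5 min before TRH (1 nM final); fluorescence monitored 3 min at 1 s steps.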
# [15] = biological target: Thyrotropin-releasing hormone receptor (Homo sapiens) (UniProt P34981); experiment: qHTS assay to identify small molecule agonists of the thyrotropin-releasing hormone receptor (TRHR) signaling pathway (AID 1346891);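 further: HEK293 cells expressing TRHR with calcium dye readout; series mostly up to about 58 µM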
# Outline: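 Cells: TRHR-Hek293, seeded and incubated 18 h. Dye loading: 2 h at 37 °C. Compound added from DMSO stock by pin tool. Read-out: kinetic calcium fluorescence over 3 min.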
# [16] = biological target: Estrogen receptor (Homo sapiens) (UniProt P03372); experiment: qHTS assay to identify small molecule agonists of the estrogen receptor alpha (ER-alpha) signaling pathway in the presence of an antagonist (AID 1259383); further: top concentration of the series differs between compounds; nearly all actives have a fitted effect of over 15% in size
# Outline: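 Luminescent ERE-luciferase reporter, VM7Luc4E2 cells (endogenous ER-alpha); 10.0nM ICI-182,780 final; 15-point compound titration; 22hr at 37C; ONE-Glo, 30min RT.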
# [17] = qHTS assay to identify small molecule agonists of the estrogen receptor alpha (ER-alpha) signaling pathway in the presence of an antagonist - cell viability counter screen (AID 1259386; active means well fitted curve in the direction sought with a large enough effect in the repeat runs; an effect the other way counts as inactive or inconclusive;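 further: series mostly up to about 92 µM; cells exposed to compounds for 22 h at 37 °C before the viability read; nearly all actives have a fitted effect of over 30% in size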)
# Outline: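 Using estrogen-depleted VM7Luc4E2 cells, the 15-concentration compound series was applied together with 10.0nM ICI-182,780 and incubated 22hr at 37C/5% CO2. Cell viability was then scored by CellTiter-Fluor.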
# [18] = qHTS assay to identify small molecule agonists of the progesterone receptor (PR) signaling pathway - cell viability counter screen (AID 1346799); further: nearly all actives have a fitted effect of over 45% in size
# Outline: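 Cells (PR-UAS-bla HEK293T) are plated at 3,000/well in 2% charcoal-stripped FBS medium, rested 6 hr, dosed and incubated 16 hr at 37C. CellTiter-Glo is then added and luminescence measured after 30 min at room temperature.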
# [19] = qHTS assay to identify small molecule agonists of the estrogen receptor beta (ER-beta) signaling pathway - cell viability counter screen (AID 1259380; active means well fitted curve in the direction sought with a large enough effect in the repeat runs; an effect the other way counts as inactive or inconclusive; further: nearly all actives have a fitted effect of over 30% in size)
# Outline: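 Compounds dissolved in DMSO were pin-transferred onto ER-beta-UAS-bla HEK293T cells that had settled 6 hr, and exposure ran 16 hr at 37C. Following the reporter read, CellTiter-Glo luminescence after 30 min at room temperature indicated cytotoxicity.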
# Sequence of Estrogen receptor (Homo sapiens) (P03372 whole entry, looked up): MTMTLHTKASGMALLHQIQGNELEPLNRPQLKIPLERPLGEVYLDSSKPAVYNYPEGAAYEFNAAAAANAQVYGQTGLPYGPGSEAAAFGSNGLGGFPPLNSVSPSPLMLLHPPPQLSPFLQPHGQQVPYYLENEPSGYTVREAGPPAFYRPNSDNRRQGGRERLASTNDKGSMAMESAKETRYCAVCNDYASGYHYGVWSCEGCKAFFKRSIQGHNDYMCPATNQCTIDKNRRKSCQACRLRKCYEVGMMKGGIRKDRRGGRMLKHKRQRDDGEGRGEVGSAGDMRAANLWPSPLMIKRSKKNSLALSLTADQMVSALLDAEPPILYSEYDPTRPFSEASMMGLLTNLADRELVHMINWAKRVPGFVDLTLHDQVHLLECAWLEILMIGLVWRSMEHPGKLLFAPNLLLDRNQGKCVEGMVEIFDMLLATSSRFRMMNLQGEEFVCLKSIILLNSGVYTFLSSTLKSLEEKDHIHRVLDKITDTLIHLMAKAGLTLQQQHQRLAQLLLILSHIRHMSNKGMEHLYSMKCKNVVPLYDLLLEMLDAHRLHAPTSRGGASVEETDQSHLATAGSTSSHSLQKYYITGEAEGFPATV
# Sequence of Progesterone receptor (Homo sapiens) (P06401 whole entry, looked up): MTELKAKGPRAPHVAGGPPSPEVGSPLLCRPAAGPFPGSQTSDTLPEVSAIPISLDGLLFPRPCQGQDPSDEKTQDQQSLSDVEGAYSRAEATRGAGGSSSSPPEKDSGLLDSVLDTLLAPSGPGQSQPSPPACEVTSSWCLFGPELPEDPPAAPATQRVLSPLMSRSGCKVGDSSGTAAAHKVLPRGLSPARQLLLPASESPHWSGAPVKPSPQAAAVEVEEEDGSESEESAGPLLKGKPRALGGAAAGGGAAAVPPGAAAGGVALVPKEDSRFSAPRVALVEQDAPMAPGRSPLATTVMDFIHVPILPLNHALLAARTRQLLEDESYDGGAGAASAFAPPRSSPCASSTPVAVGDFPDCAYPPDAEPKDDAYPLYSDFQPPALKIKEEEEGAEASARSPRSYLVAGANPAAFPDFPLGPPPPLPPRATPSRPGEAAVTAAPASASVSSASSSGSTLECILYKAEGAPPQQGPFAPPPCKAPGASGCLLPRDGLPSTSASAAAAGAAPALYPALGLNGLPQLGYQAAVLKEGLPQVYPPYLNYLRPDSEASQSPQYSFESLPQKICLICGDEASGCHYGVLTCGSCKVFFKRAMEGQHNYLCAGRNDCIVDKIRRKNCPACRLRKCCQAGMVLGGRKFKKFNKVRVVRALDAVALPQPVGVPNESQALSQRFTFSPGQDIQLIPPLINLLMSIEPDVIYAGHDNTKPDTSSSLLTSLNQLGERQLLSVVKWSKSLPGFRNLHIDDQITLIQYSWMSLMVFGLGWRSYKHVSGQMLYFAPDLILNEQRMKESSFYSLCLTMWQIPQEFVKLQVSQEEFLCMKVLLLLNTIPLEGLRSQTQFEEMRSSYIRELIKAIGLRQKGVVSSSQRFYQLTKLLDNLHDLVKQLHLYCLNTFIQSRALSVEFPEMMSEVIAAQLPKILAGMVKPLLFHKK
# Sequence of Thyrotropin-releasing hormone receptor (Homo sapiens) (P34981 whole entry, looked up): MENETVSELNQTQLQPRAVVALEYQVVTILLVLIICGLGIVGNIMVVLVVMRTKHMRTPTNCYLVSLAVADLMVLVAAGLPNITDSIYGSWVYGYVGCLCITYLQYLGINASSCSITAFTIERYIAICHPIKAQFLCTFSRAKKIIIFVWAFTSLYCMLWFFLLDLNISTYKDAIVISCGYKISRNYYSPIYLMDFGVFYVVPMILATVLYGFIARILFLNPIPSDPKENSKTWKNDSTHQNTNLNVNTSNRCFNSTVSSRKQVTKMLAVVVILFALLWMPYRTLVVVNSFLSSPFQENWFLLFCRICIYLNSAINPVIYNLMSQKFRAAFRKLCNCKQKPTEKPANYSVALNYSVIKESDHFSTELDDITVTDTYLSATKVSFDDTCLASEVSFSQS
# Sequence of Estrogen receptor beta (Homo sapiens) (Q92731 whole entry, looked up, the tested form may be a part): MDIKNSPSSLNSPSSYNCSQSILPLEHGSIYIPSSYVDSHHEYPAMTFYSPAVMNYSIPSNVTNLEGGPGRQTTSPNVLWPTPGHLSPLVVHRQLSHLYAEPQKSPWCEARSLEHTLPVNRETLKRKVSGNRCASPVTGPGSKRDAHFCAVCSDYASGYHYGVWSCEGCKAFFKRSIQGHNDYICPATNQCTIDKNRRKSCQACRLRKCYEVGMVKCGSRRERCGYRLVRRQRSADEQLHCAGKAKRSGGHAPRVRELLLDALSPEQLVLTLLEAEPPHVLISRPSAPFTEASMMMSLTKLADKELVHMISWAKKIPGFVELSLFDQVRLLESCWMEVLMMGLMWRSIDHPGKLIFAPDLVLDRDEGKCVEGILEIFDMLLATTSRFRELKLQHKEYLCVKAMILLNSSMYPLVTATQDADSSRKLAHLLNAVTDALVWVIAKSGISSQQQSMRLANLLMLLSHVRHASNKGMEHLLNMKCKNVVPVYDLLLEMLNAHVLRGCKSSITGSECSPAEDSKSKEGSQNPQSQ
# Sequence of Thyrotropin receptor (Homo sapiens) (P16473 whole entry, looked up): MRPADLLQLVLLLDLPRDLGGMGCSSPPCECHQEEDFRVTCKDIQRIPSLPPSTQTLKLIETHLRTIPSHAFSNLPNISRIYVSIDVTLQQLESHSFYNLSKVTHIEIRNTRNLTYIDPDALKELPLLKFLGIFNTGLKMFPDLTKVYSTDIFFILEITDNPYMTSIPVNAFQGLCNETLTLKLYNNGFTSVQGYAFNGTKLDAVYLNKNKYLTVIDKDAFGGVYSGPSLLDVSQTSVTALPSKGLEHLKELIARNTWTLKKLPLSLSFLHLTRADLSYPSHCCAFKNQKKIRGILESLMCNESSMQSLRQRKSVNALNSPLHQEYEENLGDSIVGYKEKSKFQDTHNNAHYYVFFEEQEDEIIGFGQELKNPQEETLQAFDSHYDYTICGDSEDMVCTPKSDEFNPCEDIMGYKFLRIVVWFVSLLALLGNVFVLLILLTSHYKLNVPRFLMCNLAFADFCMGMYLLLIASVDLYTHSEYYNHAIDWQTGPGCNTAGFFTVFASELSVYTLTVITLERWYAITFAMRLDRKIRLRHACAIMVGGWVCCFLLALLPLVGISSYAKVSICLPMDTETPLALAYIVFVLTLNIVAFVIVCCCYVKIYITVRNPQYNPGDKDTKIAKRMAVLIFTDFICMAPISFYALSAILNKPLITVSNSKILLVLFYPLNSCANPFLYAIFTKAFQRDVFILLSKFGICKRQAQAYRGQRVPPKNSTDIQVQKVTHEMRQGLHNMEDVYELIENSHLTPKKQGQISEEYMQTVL
structure (smiles),measurement,setting,value
C=O,Potency,[1],inactive
same,outcome,[2],inactive
same,Potency,[3],inactive
same,Potency,[4],inactive
same,outcome,[5],inactive
same,outcome,[6],inactive
same,Potency,[7],inactive
same,Potency,[8],inactive
same,Potency,[9],inactive
same,Potency,[10],inactive
same,outcome,[11],inactive
same,outcome,[12],inactive
same,outcome,[13],inactive
same,outcome,[14],inactive
same,Potency,[15],inactive
CC(C)C(=O)OC/C=C/c1ccccc1,Potency,[1],inactive
same,outcome,[2],inactive
same,Potency,[3],inactive
same,Potency,[4],inactive
same,outcome,[5],inactive
same,Potency,[16],inactive
same,outcome,[6],inactive
same,Potency,[7],inactive
same,Potency,[17],inactive
same,Potency,[9],inactive
same,Potency,[10],inactive
same,Potency,[18],inactive
same,outcome,[11],inactive
same,outcome,[12],inactive
same,outcome,[13],inactive
same,outcome,[14],inactive
same,Potency,[15],inactive
CC(CNC1CCCCC1)OC(=O)c1ccccc1 (centres undefined),Potency,[1],inactive
same,outcome,[2],inactive
same,Potency,[3],inactive
same,Potency,[4],inactive
same,outcome,[5],inactive
same,Potency,[16],inactive
same,outcome,[6],inactive
same,Potency,[7],inactive
same,Potency,[17],inactive
same,Potency,[8],inactive
same,Potency,[9],inactive
same,Potency,[10],inactive
same,Potency,[18],inactive
same,outcome,[11],inactive
same,outcome,[12],inactive
same,outcome,[13],inactive
same,outcome,[14],inactive
same,Potency,[15],inactive
O=C(O)CN(CCN(CC(=O)O)CC(=O)O)CCN(CC(=O)O)CC(=O)O,"activity change, negative = inhibition",[1],-28.7% [at 19 µM]
same,activation,[2],-4.18% [at 19 µM]
same,Potency,[3],5.8 µM (active)
same,"activity change, negative = cytotoxicity",[4],-0.118% [at 19 µM]
same,"activity change, negative = cytotoxicity",[17],-0.23% [at 19 µM]
same,activation,[8],9.07% [at 19 µM]
same,"activity change, negative = inhibition",[9],-12.7% [at 18.9 µM]
same,"activity change, negative = cytotoxicity",[18],-4.49% [at 19 µM]
same,"viability change, negative = cytotoxic",[11],3.31% [at 15.8 µM]
same,"activity change, negative = cytotoxicity",[12],9.66% [at 15.8 µM]
same,activation,[13],3.97% [at 15.8 µM]
same,"activity, negative = inhibition",[14],0.832% [at 10.5 µM]
same,activation,[15],-0.051% [at 11.8 µM]
O=C(C(Cl)Cl)N1CCOC12CCCCC2,Potency,[1],inactive
same,outcome,[2],inactive
same,Potency,[3],inactive
same,Potency,[19],inactive
same,outcome,[5],inactive
same,Potency,[16],inactive
same,outcome,[6],inactive
same,Potency,[7],inactive
same,Potency,[17],inactive
same,Potency,[10],inactive
same,Potency,[18],inactive
same,outcome,[11],inactive
same,outcome,[12],inactive
same,outcome,[13],inactive
same,outcome,[14],inactive
same,Potency,[15],inactive
C[C@@H]1CN(c2c(F)c(N)c3c(=O)c(C(=O)O)cn(C4CC4)c3c2F)C[C@H](C)N1,"activity change, negative = inhibition",[1],23.6% [at 19 µM]
same,activation,[2],3.1% [at 19 µM]
same,"activity, negative = inhibition",[3],17% [at 19 µM]
same,"activity change, negative = cytotoxicity",[4],2.69% [at 19 µM]
same,"activity change, negative = cytotoxicity",[5],5.91% [at 19 µM]
same,activation,[16],0.0574% [at 19 µM]
same,cAMP activity change,[6],4.73% [at 18.9 µM]
same,"activity change, negative = inhibition",[7],-0.774% [at 19 µM]
same,"activity change, negative = cytotoxicity",[17],1.7% [at 19 µM]
same,activation,[8],3.14% [at 19 µM]
same,"activity change, negative = inhibition",[9],8.12% [at 18.9 µM]
same,Potency,[10],inactive
same,"viability change, negative = cytotoxic",[11],4.43% [at 15.8 µM]
same,"activity change, negative = cytotoxicity",[12],-11.5% [at 15.8 µM]
same,activation,[13],1.17% [at 15.8 µM]
same,"activity, negative = inhibition",[14],0.314% [at 10.5 µM]
same,activation,[15],-0.407% [at 11.8 µM]
Nc1cccc(S(=O)(=O)O)c1,Potency,[1],inactive
same,Potency,[3],inactive
same,Potency,[4],inactive
same,Potency,[19],inactive
same,outcome,[5],inactive
same,Potency,[16],inactive
same,outcome,[6],inactive
same,Potency,[7],inactive
same,Potency,[17],inactive
same,Potency,[8],inactive
same,outcome,[11],inactive
same,outcome,[12],inactive
same,outcome,[13],inactive
